Source: PubChem
AF4-AF9 inh = MLL-AF4/AF9 protein interaction inhibition; P42568; AlphaScreen, biotin-AF4 peptide binding to FLAG-AF9; inhibition, % at 10 µM; hit rate 0.47% among 350,000; AID 651704;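 active = every replicate reaching a set inhibition limit, whatever the replicate mean, cut at about 25% in these data; inconclusive = mean inhibition reaches that limit but some replicates miss it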;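 also: 0% = plate neutral control median and 100% = total signal loss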
Target sequence (P42568 whole entry, looked up): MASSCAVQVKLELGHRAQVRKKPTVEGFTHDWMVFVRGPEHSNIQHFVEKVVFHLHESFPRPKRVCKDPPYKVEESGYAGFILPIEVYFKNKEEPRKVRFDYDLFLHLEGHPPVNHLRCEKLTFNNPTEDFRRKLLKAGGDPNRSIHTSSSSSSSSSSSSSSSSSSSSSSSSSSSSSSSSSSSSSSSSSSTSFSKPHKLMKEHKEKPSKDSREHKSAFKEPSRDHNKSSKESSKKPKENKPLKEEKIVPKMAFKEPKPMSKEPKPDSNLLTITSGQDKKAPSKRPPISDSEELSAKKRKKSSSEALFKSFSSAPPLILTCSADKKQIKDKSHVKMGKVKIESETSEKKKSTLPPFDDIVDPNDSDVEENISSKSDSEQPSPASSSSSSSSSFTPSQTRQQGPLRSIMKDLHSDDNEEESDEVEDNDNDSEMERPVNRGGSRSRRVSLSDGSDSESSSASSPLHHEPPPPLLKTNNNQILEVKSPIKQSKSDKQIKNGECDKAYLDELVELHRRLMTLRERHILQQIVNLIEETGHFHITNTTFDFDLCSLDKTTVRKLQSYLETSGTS
GSIS activator = primary screen for activators of insulin secretion dependent on glucose, INS-1E cells, GLuc reporter luminescence; INS-1E GLuc reporter insulin secretion, 2-3 h; activation, % at 16.6 µM; hit rate 0.61% among 370,000; AID 743287;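 active = lowest replicate activation of at least 40%, so every replicate reaches that level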;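 also: 0% = median of neutral control wells and 100% = median of IBMX positive control wells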
NSD2 HMT inh = inhibitors of human histone methyltransferase NSD2. O96028. hit rate 0.54% among 310,000. NSD2 peptide methylation, AlphaScreen, 120 min. AID 743445. inhibition, % at 12.5 µM; in the data active = inhibition above about 50%
PGC1a acetyl inh = PGC1a acetylation modulation, inhibitor mode; U2OS PGC1a acetylation, AlphaScreen anti-acetyl-lysine; with virally co-expressed GCN5 acetyltransferase; inhibition, % at 15.6 µM; hit rate 0.17% among 350,000; AID 651687;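 active = every replicate shows inhibition of at least 40%; inconclusive = mean inhibition at least 40% but some replicate below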;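 also: 0% = neutral control wells and 100% = positive control wells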
HIV Env fusion = HIV envelope-mediated fusion inhibition; HeLa-JRFL Env/CEM21 cell fusion, luciferase; inhibition, % at 12.3 µM; hit rate 1.1% among 360,000; AID 651610;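 active = mean replicate inhibition score of at least 50 and every replicate individually at or above 50; inconclusive = only one of the two criteria met; inactive = mean below 50 and not all replicates reaching 50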;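 also: 0% = plate neutral controls and 100% = maraviroc near 300 nM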
The depositor's hits bear a star; ? = inconclusive; · = no result shown; [ ] = another dose, or the depositor's remark. An excerpt weighted towards active compounds, which were near 2.1% of everything screened.

SMILES	AF4-AF9 inh	GSIS activator	NSD2 HMT inh	PGC1a acetyl inh	HIV Env fusion
CCOC(=O)c1c(C)[nH]c(C(=O)COC(=O)c2cnccn2)c1C	-1	70*	5	9	33
Cc1cc(/C=C\c2ccc3cc(N(C)C)ccc3[n+]2C)c(C)n1-c1ccccc1	·	·	·	68*	·
CCCCC(=O)NC(c1ccccc1Cl)c1ccc2cccnc2c1O (stereo not given)	2	-2	·	11	-130
Clc1ccc(-c2cc(CN3CCOCC3)no2)cc1	0	147*	-1	·	-23
COc1cccc(NC(=S)/C(=C(\[O-])c2cc(C)n(-c3ccccc3F)c2C)[n+]2ccc(N(C)C)cc2)c1	21	0	7	·	23
CN(C)CC(O)c1ccc(C=Cc2ccc(Cl)cc2)cc1 (stereo not given)	8	13	0	51*	-50
C[C@H]1CN([C@@H](C)CO)C(=O)CCCn2nncc2CO[C@@H]1CN(C)C(=O)Nc1ccc(N2CCCCC2)cc1	6	1	·	-6	0[16.7 µM]
O=C(OCn1ncc(Br)c(Br)c1=O)c1ccccc1Cl	·	115*	·	-3	·
COc1ccc(-c2cccc(NS(=O)(=O)c3ccccc3[N+](=O)[O-])c2)nn1	-12	20	1	7	-2
COc1ccc(-c2cnc3c(c2)C(=O)N([C@H](C)CO)C[C@H](C)[C@H](CN(C)C(=O)Cc2ccccc2)O3)cc1	-2	5	·	10	21[16.7 µM]
CC(C)Oc1ccc(CNC(=O)c2ccc3nc(N4CCOCC4)sc3c2)cc1	-2	-3	·	-5	3
O=C(Nc1ccc(N2CCCCCC2)cc1)c1ccc[nH]1	34*	13	33	1	-173
CCCCCCc1nc2ccccc2c(=O)n1NC(=O)c1c(O)c2c(n(CC(C)C)c1=O)CCCC2	·	·	-3	-1	73*
Cc1cccc(C)c1NC(=O)NC1(C(=O)N2CCN3CCCC3C2)CCCCC1 (stereo not given)	-3	6	4	·	12
CC(C)Oc1ccc(CCC(=O)N/N=C/c2ccncc2)cc1	·	-10	-1	-10	12
C[C@@H]1CCCCO[C@H](CN(C)C(=O)c2ccccc2)[C@@H](C)CN([C@H](C)CO)C(=O)c2cc(NC(=O)Nc3ccc4c(c3)OCO4)ccc2O1	0	10	·	10	-14[16.7 µM]
CCNc1nc(NCC)nc(N(C)/N=C/c2ccco2)n1	-2	62*	-3	14	-8
O=[N+]([O-])c1ccccc1S(=O)(=O)Nc1ccc(-c2ccc3nncn3n2)cc1	-1	49*	3	·	5
Cc1ccc2c(CN3CCN(S(=O)(=O)c4ccc5c(c4)OCCO5)CC3)cc(=O)oc2c1C	·	·	-3	-8	93*
COCCN1Cc2cccc(C(=O)NCc3ccccc3OC)c2C1=O	·	55*	2	-8	·
Cc1ccc(F)cc1CNC(=O)C1CCC(=O)N(CCc2ccccc2)C1 (stereo not given)	-4	-19	1	-9	2
Cc1ccc(S(=O)(=O)N(C)C[C@@H]2Oc3ncc(/C=C/c4ccccc4)cc3C(=O)N([C@H](C)CO)C[C@@H]2C)cc1	0	-13	·	-24	75*[16.7 µM]
O=C1C=C(Nc2ccccc2C(=O)O)c2ccccc2C1=O	-15	-47	·	-14	-4
CCCc1nc2sc3c(SCC(=O)NCc4ccco4)ncnc3c2c2c1CCC2	·	61*	0	-12	-26
Cc1ccc(C(OCC(O)CNC(C)c2ccccc2)c2ccccc2)cc1 (stereo not given)	11	79	5	30	47
SMILES	AF4-AF9 inh	GSIS activator	NSD2 HMT inh	PGC1a acetyl inh	HIV Env fusion
C[C@@H]1CN([C@@H](C)CO)C(=O)Cc2cc(NC(=O)Cn3cnnn3)ccc2O[C@@H]1CN(C)Cc1ccc(C(F)(F)F)cc1	2	-7	·	1	-18[16.7 µM]
N#Cc1cc(O)c(-n2nnc3ccccc32)cc1C#N	-2	-6	-6	-6	-1
CN(C)c1ccc2c(O)cc(=O)n(C)c2c1	·	8	5	0	-44
C[C@H](CO)N1C[C@H](C)[C@H](CN(C)C(=O)c2ccccc2)OCCCC[C@H](C)Oc2ccc(NC(=O)Nc3ccc4c(c3)OCO4)cc2C1=O	-9	-9	·	11	61*[16.7 µM]
Cc1ccc(C(=O)N2CCN(C(=O)CN3CCCC3)C2)cc1	·	·	0	-1	·
Cc1nc2scc(C)n2c(=O)c1S(=O)(=O)Nc1ccc(N2CCOCC2)c(Cl)c1	0	-8	3	·	8
CCN(CC)CCCCN1c2ccccc2Sc2ccccc21	25*	-39	27	-13	-37
COc1ccc(S(=O)(=O)N(C)C[C@@H]2OCCCC[C@H](C)Oc3ccc(NC(=O)Nc4c(C)noc4C)cc3C(=O)N([C@H](C)CO)C[C@H]2C)cc1	-2	4	·	-2	15[16.7 µM]
CCOC(=O)C1=C[C@@H](C(C)(C)C)N(S(=O)(=O)c2ccc(OC)cc2)[C@H]1c1ccccc1	-4	-52	·	-7	63*
COCCCn1c(C(=O)Nc2ccc3c(c2)OCO3)cc2c(=O)n3cccc(C)c3nc21	-4	-2	1	-5	64*
C[C@@H]1CCCCO[C@@H](CN(C)CC2CC2)[C@@H](C)CN([C@H](C)CO)C(=O)c2cc(NC(=O)Nc3ccc4c(c3)OCO4)ccc2O1	19	23	·	-5	-3[16.7 µM]
COc1ccc(-c2cn(-c3ccccc3)c(=S)[nH]2)cc1OC	0	-4	15	-3	62*
C[C@H]1CN([C@@H](C)CO)C(=O)c2cc(NS(=O)(=O)c3ccc(F)cc3)ccc2O[C@H]1CN(C)S(=O)(=O)c1ccc(F)cc1	-3	-10	·	-17	58*[16.7 µM]
Cc1noc(C)c1S(=O)(=O)N(C)C[C@@H]1Oc2ccc(NC(=O)Nc3ccc(F)cc3)cc2CC(=O)N([C@H](C)CO)C[C@H]1C	-2	-7	·	4	-5[16.7 µM]
NC(=O)c1cc(Cl)cn(-c2ccccc2)c1=O	50*	·	·	-4	5
Cc1ccc2cc(C#N)c(NCCNC(=O)C3CCC3)nc2c1C	·	·	-2	-4	106*
COc1ccc(CC2C(=O)NC(C)C(=O)N(C)C3Cc4ccc(cc4)Oc4cc(ccc4O)CC(C(=O)NC(C)C(=O)NC(C)C(=O)N2C)N(C)C3=O)cc1 (stereo not given)	-1	-25	-4	70*	77*
CN(C)c1ccc(C(=S)Nc2ccccc2)cc1	1	·	-1	·	-29
Cc1ccc(S(=O)(=O)NCC(=O)N(CC(=O)NCC2CCCO2)Cc2ccccc2Cl)cc1 (stereo not given)	0	7	0	0	0
COc1cc(C(=O)NNC(=S)NC(=O)c2ccc(F)cc2)cc(OC)c1OC	3	·	-1	·	1
Cc1ccc(S(=O)(=O)N(C)C[C@H]2OCCCC[C@@H](C)Oc3ccc(NS(=O)(=O)c4cccs4)cc3C(=O)N([C@@H](C)CO)C[C@@H]2C)cc1	-1	-41	·	-2	-34[16.7 µM]
Cc1cc(OC(=O)c2cc([N+](=O)[O-])ccc2Cl)c([N+](=O)[O-])c(=O)[nH]1	47*	·	·	-4	-8
COc1ccc(-c2cc(NC=O)c3ncc(-c4cccc(C(C)=O)c4)n3c2)cc1	-10	-9	1	6	-39
